High-throughput results as filed in PubChem BioAssay.
HSP90 inh: HSP90 inhibitors, primary screen, cell lysate, luminescence; Heat shock protein HSP 90 (rabbit reticulocyte lysate; luciferase refolding); Rabbit reticulocyte lysate, luciferase refolding luminescence, 3 h; inhibition, % at 5.6 µM; 290,000 compounds, 0.91% hits;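 active = inhibition above the screen-wide mean plus 3 SD, computed separately per campaign, cut at about 16% in these data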;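 note: inhibitors lower the luminescence because luciferase stays unfolded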
HSF1 inh: HSF1 inhibitors in luciferase reporter cells, primary screen, cell-based, NIH3T3, luminescence; NIH3T3-HGL HSE-luciferase, MG132-induced, luminescence 8 h; hits give low values; activity change, negative = inhibition, % at 7.5 µM (by protocol); 300,000 compounds, 0.77% hits;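 active = more than half of replicate wells show activity change below -50%, luminescence cut by over half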;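 note: luciferase reports HSF-1 transcriptional activity via heat shock element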
HIF act: HIF pathway transcriptional activators, primary screen, cell-based, U2OS HRE-luciferase, luminescence; AID 1910, 2009; activation, % at 7.5 µM (by protocol); 300,000 compounds, 0.32% hits; U2OS HRE-luciferase reporter; normalized: DMSO 0%, desferrioxamine 100%;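 active = mean activation of at least 10% of the iron chelator positive control signal, with at least half of replicates also reaching 10%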
HSF-1 act: HSF-1 activators, primary screen, NIH3T3-HGL cells, MG132 stress, luminescence, single point; NIH3T3-HGL HSF-1 luciferase reporter, 8 h; 100% = twice DMSO control signal; activation, % at 9 µM; 300,000 compounds, 1.7% hits;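 active = mean replicate activation of at least 50% with a set share of replicates each reaching 50%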
ARNT-TACC3 inh: disruptors of ARNT/TACC3 protein interaction, primary screen, biochemical, AlphaScreen, single concentration; AID 623870, 2012; Transforming acidic coiled-coil-containing protein 3 (Homo sapiens), Q9Y6A5; 390,000 compounds, 0.66% hits; inhibition, % at 9.99 µM; AlphaScreen His-ARNT PAS-B/GST-TACC3 binding, luminescence; TACC3 fragment carries E629A point mutation;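 active = mean inhibition of replicates at least 50% and at least half of replicates each reaching 50%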
Large screens that a line does not name were inactive. Shown are actives, neighbours in structure and some others; about 3.1% of the full set was active somewhere.

Fc1ccc(Cn2ccc(-c3cnc(-c4ccccc4)s3)n2)cc1	HSF-1 act 62.3
CCOC(=O)c1sc(NC(=O)c2cc3ccccc3o2)nc1C	none
CC(C)(C)NC(=O)C(c1ccncc1)N(Cc1ccco1)C(=O)c1ccc(-c2ccccc2)[nH]1 (configuration not stated)	HSF-1 act 138
CCC(=O)N1[C@H](CO)[C@H]2c3ccccc3N(S(=O)(=O)c3ccccc3)C[C@H]21	none (no result: HSP90 inh, HSF1 inh, HIF act, HSF-1 act)
Cc1cc(S(=O)(=O)N2CCCC2)ccc1OCC(=O)NCc1ccccn1	none (no result: ARNT-TACC3 inh)
CC1=NN(c2ccc(C)cc2)C(=O)/C1=C\C=C\c1ccccc1	none (no result: ARNT-TACC3 inh)
O=C(C[C@@H]1CC[C@H]2[C@@H](COC[C@H](O)CN2C(=O)Nc2cccc(Cl)c2)O1)NCc1ccccc1F	none (no result: HSP90 inh, HSF1 inh, HIF act, HSF-1 act)
c1ccc2sc(Nc3nc4cc5c(cc4s3)OCO5)nc2c1	HSF-1 act 76
COc1ccc(CN(C)C[C@H]2OCCCC[C@@H](C)Oc3ccc(NC(=O)c4ccccc4)cc3C(=O)N([C@H](C)CO)C[C@H]2C)cc1	none (no result: HSP90 inh, HSF1 inh, HIF act, HSF-1 act)
O=C(Nn1cc(C(=O)Nc2ccc(F)cc2F)c2ccccc2c1=O)c1cnccn1	ARNT-TACC3 inh 65.3
CN(C(=O)CCNC(=O)Cn1cnc2ccccc2c1=O)c1ccccc1F	HSF1 inh -89
CCN(CC)c1ccc(-c2sc(Nc3ccccc3)n[n+]2-c2ccc(F)cc2)cc1	none
O=C(N/N=C/c1ccccn1)c1cccc(S(=O)(=O)Nc2ccccc2Cl)c1	ARNT-TACC3 inh 65
Cn1c(CSc2nc3ccccc3s2)nc2ccccc21	HSF-1 act 76
O=C(Nc1nc2ccccc2s1)C1CCCO1 (configuration not stated)	none
COc1ccc(C(=O)Nc2ccc(NC(=O)c3ccccn3)cn2)cc1	none
COc1ccccc1NC(=S)N=Nc1c(O)[nH]c2ccc(Br)cc12	HSF-1 act 86
CCOc1cc(/C=N/Nc2nn3cnnc3c3ccccc23)ccc1O	ARNT-TACC3 inh 57.0
O=S1(=O)C=C(Sc2nc3ccccc3s2)c2ccccc21	HSF1 inh -87 (no result: ARNT-TACC3 inh)
C[C@H]1CN([C@@H](C)CO)S(=O)(=O)c2ccc(C#CC(C)(C)O)cc2O[C@@H]1CN(C)C	none (no result: HSP90 inh, HSF1 inh, HIF act, HSF-1 act)
CC(=O)Nc1ccc(/C=N/Nc2nc3ccccc3[nH]2)cc1	HSF-1 act 128
Cc1cc(C(=O)CSc2nnc(-c3ccc(F)cc3)o2)c(C)n1CC1COc2ccccc2O1 (configuration not stated)	none
O=C(CCCC(=O)N/N=C\c1ccccn1)N/N=C\c1ccccn1	none
O=C(CSc1nnc(CNc2ccc(Cl)cc2)n1Cc1ccccc1)NCc1ccco1	HSF-1 act 63.5
CNC(=O)C[C@H]1CC[C@@H]2[C@H](COC[C@@H](O)CN2C(=O)Nc2cccc(OC)c2)O1	none (no result: HSP90 inh, HSF1 inh, HIF act, HSF-1 act)
Cc1ccc(N/C=C/c2onc(C)c2[N+](=O)[O-])cc1	none
CC(=O)C1=C(C)NC(SCC(=O)c2ccccc2)=C(C#N)C1c1ccco1 (configuration not stated)	HSF-1 act 77 (no result: ARNT-TACC3 inh)
COc1cccc(N/C=C/c2onc(C)c2[N+](=O)[O-])c1	HSF-1 act 66 (no result: ARNT-TACC3 inh)
O=C(Nc1ccc(-c2ccccc2)cc1)c1ccco1	none
CCOC(=O)c1sc2nc(N3CCOCC3)c3c(c2c1N)CC(C(C)C)OC3 (configuration not stated)	none
CCn1c(CNc2cccc(Cl)c2)nnc1SCC(=O)OC1CCCCC1	none
OCC1CCCN(C(=S)Nc2ccc(Nc3ccccc3)cc2)C1 (configuration not stated)	HSF-1 act 74.2 (no result: ARNT-TACC3 inh)
C[C@@H]1CN([C@H](C)CO)S(=O)(=O)c2ccc(C#CC3CC3)cc2O[C@@H]1CN(C)C(=O)c1ccccc1	none (no result: HSP90 inh, HSF1 inh, HIF act, HSF-1 act)
Nn1c(SCc2ccc(Br)cc2)nnc1-c1ccccn1	none
COc1c(N2CCN(C(=S)Nc3ccc(F)cc3)C(C)C2)c(F)cc2c(=O)c(C(=O)O)cn(C3CC3)c12 (configuration not stated)	none
Cc1ccc2nc(COc3ccc(Cl)cc3)cc(=O)n2c1	HSF-1 act 66 (no result: ARNT-TACC3 inh)
CC(=O)Nc1ccc(NC(=O)C(C)OC(=O)/C=C/c2ccc3c(c2)OCO3)cc1 (configuration not stated)	none (no result: HSP90 inh)
O=C(N/N=C/c1ccco1)c1ccccn1	ARNT-TACC3 inh 67
C(=N\Nc1ccccn1)/c1c[nH]c2ccccc12	HSF-1 act 251.0
CC1CC(C)CN(C(=O)/C=C/c2ccc([N+](=O)[O-])s2)C1 (configuration not stated)	HSF-1 act 75
Cc1ccc(N=c2c([N+](=O)[O-])nn(-c3ccc4c(c3)OCCO4)n2O)c(Cl)c1	HSP90 inh 17, HSF1 inh -63 (no result: ARNT-TACC3 inh)
Clc1ccc(Cn2nc(-c3ccccc3)nc2-c2ccccc2)cc1	HSF-1 act 53
COc1ccc(C(=O)CC(=O)c2ccccc2O)cc1	none
COc1ccc(/C=C2\CN(Cc3ccccc3)C/C(=C\c3ccc(OC)c(O)c3)C2=O)cc1O	HSP90 inh 18, HSF-1 act 91
CCCNC(=O)N[C@@H]1CC[C@H](CCn2cc(C3CCCC3)nn2)O[C@@H]1CO	none (no result: HSP90 inh, HSF1 inh, HIF act, HSF-1 act)
O=C(CN1C(=O)/C(=C\c2cccc(Cl)c2)Sc2ccccc21)NCCCN1CCOCC1	HSF-1 act 90
CCCC(O)(c1ccc(Cl)cc1)C(CN1CCOCC1)c1ccccc1 (configuration not stated)	ARNT-TACC3 inh 45.7
O=c1cccccc1NCc1ccccc1	none
Cc1c(C(=O)N2CCN(C(=O)c3ccccc3)CC2)oc2ccc(F)cc12	none (no result: HSP90 inh, HSF1 inh, HIF act, HSF-1 act)
C(=N\Nc1nc2ccccc2[nH]1)/c1ccc2c(c1)OCO2	HSF-1 act 492
CCOC(=O)c1c(C)oc2c1c(C=NCc1ccccn1)c(O)c1ccccc12	ARNT-TACC3 inh 48 (no result: HSF1 inh, HIF act, HSF-1 act)
Cc1cccc(C(C#N)c2ccc(Cl)nn2)c1 (configuration not stated)	HSF-1 act 74 (no result: ARNT-TACC3 inh)
O=C1C=C(Nc2cccnc2)c2ccccc2C1=O	ARNT-TACC3 inh 34.5 (no result: HSP90 inh, HIF act)
COc1ccccc1CC(=O)O/N=C(\N)Cc1cccc2ccccc12	none
O=C(O)C1CSC(c2ccc3c(c2)OCO3)N1 (configuration not stated)	HSF1 inh -56
COc1ccc(S(=O)(=O)N[C@@H]2CC[C@@H](CC(=O)NCCc3ccncc3)O[C@H]2CO)cc1	none (no result: HSP90 inh, HSF1 inh, HIF act, HSF-1 act)
Cn1cnc([N+](=O)[O-])c1S(=O)(=O)c1cccc(Cl)c1	HSF-1 act 56
O=C(N/N=C/c1ccc(N2CCCCC2)o1)C(O)(c1ccccc1)c1ccccc1	HSF-1 act 65.8 (no result: ARNT-TACC3 inh)
CC(C(=O)O/N=C(\N)c1ccccn1)c1ccc([N+](=O)[O-])cc1 (configuration not stated)	none
